Reference: PubChem BioAssay (EPA / NIEHS)
Active and inactive are the calls of the source. Rule for the calls: active = hit-call score of the fitted dose curve at least 0.9, where 1 is the maximum; inactive = score below 0.9.

How the values were obtained:
Settings in all cases: mRNA level, 48 h; actives raise or lower the signal
[1] = read-out: CYP2E1 (gene 1571); assay: LTEA_HepaRG_CYP2E1: Life Technologies and Expression Analysis (LTEA) Assay for CYP2E1 using HepaRG (AID 2283485)
Procedure, shortened: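 Differentiated HepaRG cells were treated in duplicate for 48 h with chemicals in 0.5% DMSO, from 100 uM downward in half-log dilutions. RNA was then analysed by qRT-PCR for CYP2E1 induction or loss.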

[2] = read-out: CYP4A11 (gene 1579); assay: LTEA_HepaRG_CYP4A11: Life Technologies and Expression Analysis (LTEA) Assay for CYP4A11 using HepaRG (AID 2283486)
Procedure, shortened: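 CYP4A11 transcript levels were quantified by TaqMan qRT-PCR after HepaRG human liver cells were treated for 48 hours with test chemicals (top 100 uM, half-log dilutions, 0.5% DMSO). Gain or loss of signal was fitted relative to DMSO.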

[3] = read-out: Cytochrome P450 3A4 (Homo sapiens) (UniProt P08684); assay: LTEA_HepaRG_CYP3A4: Life Technologies and Expression Analysis (LTEA) Assay for CYP3A4 using HepaRG (AID 2283487)
Procedure, shortened: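 Differentiated HepaRG cells, plated 48 h, then dosed 48 h in serum-free induction medium with 0.5% DMSO, 8 half-log concentrations up to 100 uM, duplicate. CYP3A4 mRNA by qRT-PCR, normalized to ACTB/GAPDH/POLR2A; bidirectional fit versus DMSO.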

[4] = read-out: DNA damage-inducible transcript 3 (DDIT3), DDIT3 (gene 1649); assay: LTEA_HepaRG_DDIT3: Life Technologies and Expression Analysis (LTEA) Assay for DNA damage-inducible transcript 3 (DDIT3) using HepaRG (AID 2283488)
Procedure, shortened: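 Changes in DDIT3 transcript, in either direction relative to 0.5% DMSO vehicle, were quantified by TaqMan qRT-PCR after 48 h chemical exposure of HepaRG cells at 8 concentrations, maximum 100 uM.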

[5] = read-out: Pro-epidermal growth factor (Homo sapiens) (UniProt P01133); assay: LTEA_HepaRG_EGF: Life Technologies and Expression Analysis (LTEA) Assay for Epidermal growth factor (EGF) using HepaRG (AID 2283489)
Procedure, shortened: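 qRT-PCR readout of EGF transcript after 48 h chemical exposure of HepaRG cells; eight concentrations from 100 uM down in half-log steps, duplicate wells, 0.5% DMSO vehicle. Bidirectional curve fitting against DMSO baseline.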

[6] = read-out: Early growth response protein 1 (EGR1) transcription factor, EGR1 (gene 1958); assay: LTEA_HepaRG_EGR1: Life Technologies and Expression Analysis (LTEA) Assay for Early growth response protein 1 (EGR1) transcription factor using HepaRG (AID 2283490)
Procedure, shortened: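 Differentiated human HepaRG cells in serum-free induction medium were exposed in duplicate for 48 h to eight concentrations (top 100 uM, half-log steps) in 0.5% DMSO. EGR1 mRNA was quantified by qRT-PCR, normalized to ACTB, GAPDH and POLR2A, and fitted bidirectionally versus DMSO.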

[7] = read-out: Ezrin (EZR), EZR (gene 7430); assay: LTEA_HepaRG_EZR: Life Technologies and Expression Analysis (LTEA) Assay for Ezrin (EZR) using HepaRG (AID 2283491)
Procedure, shortened: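 EZR transcript levels came from Fluidigm qRT-PCR and were normalized to three housekeeping genes after 48 h chemical exposure of HepaRG cells. Dosing used an 8-point half-log series with a 100 uM top concentration in 0.5% DMSO, tested in duplicate; both directions were fitted versus vehicle.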

[8] = read-out: Cytochrome P450 3A7 (Homo sapiens) (UniProt P24462); assay: LTEA_HepaRG_CYP3A7: Life Technologies and Expression Analysis (LTEA) Assay for CYP3A7 using HepaRG (AID 2283492)
Procedure, shortened: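 CYP3A7 transcript levels were read by TaqMan qRT-PCR on Fluidigm arrays after 48 h chemical exposure of human HepaRG cells, with housekeeping-gene normalisation. Eight half-log concentrations up to 100 uM in 0.5% DMSO were tested in duplicate.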

[9] = read-out: CYP3A5 (gene 1577); assay: LTEA_HepaRG_CYP3A5: Life Technologies and Expression Analysis (LTEA) Assay for CYP3A5 using HepaRG (AID 2283493)
Procedure, shortened: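 mRNA induction or loss of CYP3A5 assessed in HepaRG after 48 h dosing, 100 uM top concentration, duplicate wells; TaqMan qRT-PCR with ACTB, GAPDH, POLR2A normalization; 0.5% DMSO as negative control.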

[10] = read-out: Fatty Acid-Binding Protein 1 (FABP1), FABP1 (gene 2168); assay: LTEA_HepaRG_FABP1: Life Technologies and Expression Analysis (LTEA) Assay for Fatty Acid-Binding Protein 1 (FABP1) using HepaRG (AID 2283494)
Procedure, shortened: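 Differentiated human HepaRG cells were exposed in duplicate for 48 h in serum-free induction medium to 8-point half-log concentration series topping at 100 uM in 0.5% DMSO. FABP1 mRNA measured by TaqMan qRT-PCR, normalized to ACTB/GAPDH/POLR2A; bidirectional fit versus DMSO.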

[11] = read-out: Cytochrome P450 4A22 (Homo sapiens) (UniProt Q5TCH4); assay: LTEA_HepaRG_CYP4A22: Life Technologies and Expression Analysis (LTEA) Assay for Cytochrome P450 4A22 (CYP4A22) using HepaRG (AID 2283495)
Procedure, shortened: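 HepaRG, 48 h post-plating -> serum-free induction medium; dosed 48 h, duplicate, 8 conc. (100 uM top, half-log), 0.5% DMSO. Readout: CYP4A22 mRNA by qRT-PCR, ACTB/GAPDH/POLR2A normalization; gain/loss fit relative to DMSO.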

[12] = read-out: Cytochrome P450 7A1 (Homo sapiens) (UniProt P22680); assay: LTEA_HepaRG_CYP7A1: Life Technologies and Expression Analysis (LTEA) Assay for Cytochrome P450 7A1 (CYP7A1) using HepaRG (AID 2283496)
Procedure, shortened: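 Gene expression endpoint in human HepaRG liver cells treated for 48 h with test chemicals (up to 100 uM, 0.5% DMSO). Values come from bidirectional concentration-response fitting versus DMSO.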

[13] = read-out: Glutathione S-Transferase (GSTA2), GSTA2 (gene 2939); assay: LTEA_HepaRG_GSTA2: Life Technologies and Expression Analysis (LTEA) Assay for Glutathione S-Transferase (GSTA2) using HepaRG (AID 2283497)
Procedure, shortened: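 Human HepaRG cells, plated 48 h, then exposed in serum-free induction medium for 48 h to eight half-log concentrations up to 100 uM in 0.5% DMSO, duplicate. GSTA2 mRNA by qRT-PCR, normalized to ACTB/GAPDH/POLR2A; bidirectional fit versus DMSO.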

[14] = read-out: Glutamate-cysteine ligase catalytic (GCLC), GCLC (gene 2729); assay: LTEA_HepaRG_GCLC: Life Technologies and Expression Analysis (LTEA) Assay for Glutamate-cysteine ligase catalytic (GCLC) using HepaRG (AID 2283498)
Procedure, shortened: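 Differentiated human HepaRG cells, plated 48 h then switched to serum-free induction medium, were exposed in duplicate for 48 h to 8 half-log concentrations topping at 100 uM in 0.5% DMSO. GCLC mRNA was quantified by qRT-PCR against ACTB, GAPDH and POLR2A.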

[15] = read-out: growth arrest and DNA damage 45 (GADD45G), GADD45G (gene 10912); assay: LTEA_HepaRG_GADD45G: Life Technologies and Expression Analysis (LTEA) Assay for growth arrest and DNA damage 45 (GADD45G) using HepaRG (AID 2283499)
Procedure, shortened: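 HepaRG, 48 h exposure, top 100 uM, half-log 8-point series, 0.5% DMSO vehicle, duplicates. Readout: GADD45G transcript by qRT-PCR (Fluidigm array), housekeeping-normalised (ACTB/GAPDH/POLR2A). Bidirectional curve fit vs DMSO baseline.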

[16] = read-out: Heat shock 70 kDa protein 1 (HSPA1A), gene 3303; assay: LTEA_HepaRG_HSPA1A: Life Technologies and Expression Analysis (LTEA) Assay for Heat shock 70 kDa protein 1 (HSPA1A) using HepaRG (AID 2283502)
Procedure, shortened: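 HSPA1A induction in human HepaRG liver cells is measured after 48 h of chemical treatment (100 uM maximum, 0.5% DMSO vehicle). Expression comes from qRT-PCR normalized to endogenous controls.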

[17] = read-out: 3-Hydroxy-3-Methylglutaryl-CoA Synthase 2 (HMGCS2), HMGCS2 (gene 3158); assay: LTEA_HepaRG_HMGCS2: Life Technologies and Expression Analysis (LTEA) Assay for 3-Hydroxy-3-Methylglutaryl-CoA Synthase 2 (HMGCS2) using HepaRG (AID 2283504)
Procedure, shortened: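 qRT-PCR read-out of HMGCS2 transcript, normalised to three housekeeping genes, in HepaRG cells after 48 h chemical exposure. Eight-point curves from 100 uM, half-log dilutions, 0.5% DMSO vehicle; gain or loss fitted relative to DMSO baseline.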

[18] = read-out: Glutathione S-transferase M3 (GSTM3), GSTM3 (gene 2947); assay: LTEA_HepaRG_GSTM3: Life Technologies and Expression Analysis (LTEA) Assay for Glutathione S-transferase M3 (GSTM3) using HepaRG (AID 2283501)
Procedure, shortened: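 qRT-PCR read-out of GSTM3 transcript, normalized to three housekeeping genes, from human HepaRG cells after 48 h chemical exposure. Eight-point half-log series, top 100 uM, 0.5% DMSO vehicle; gain or loss fitted relative to DMSO baseline.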

[19] = read-out: Hypoxia-inducible factor 1-alpha (Homo sapiens) (UniProt Q16665); assay: LTEA_HepaRG_HIF1A: Life Technologies and Expression Analysis (LTEA) Assay for Hypoxia-inducible factor 1 (HIF1A) Trancription factor using HepaRG (AID 2283503)
Procedure, shortened: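 HepaRG, 48 h exposure, 8-pt half-log series from 100 uM, 0.5% DMSO vehicle, duplicates. Readout: HIF1A transcript by qRT-PCR (Fluidigm array), housekeeping-normalised. Bidirectional curve fit vs DMSO baseline.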

[20] = read-out: Glutamate-cysteine ligase regulatory (GCLM), GCLM (gene 2730); assay: LTEA_HepaRG_GCLM: Life Technologies and Expression Analysis (LTEA) Assay for Glutamate-cysteine ligase regulatory (GCLM) using HepaRG (AID 2283500)
Procedure, shortened: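 Human liver HepaRG cultures receive test chemicals for 48 hours at up to 100 uM in 0.5% DMSO. GCLM expression is measured by qRT-PCR and analysed for increases or decreases against vehicle.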

Measured: AC50

Sequence of Cytochrome P450 3A4 (Homo sapiens) (P08684 whole entry, looked up): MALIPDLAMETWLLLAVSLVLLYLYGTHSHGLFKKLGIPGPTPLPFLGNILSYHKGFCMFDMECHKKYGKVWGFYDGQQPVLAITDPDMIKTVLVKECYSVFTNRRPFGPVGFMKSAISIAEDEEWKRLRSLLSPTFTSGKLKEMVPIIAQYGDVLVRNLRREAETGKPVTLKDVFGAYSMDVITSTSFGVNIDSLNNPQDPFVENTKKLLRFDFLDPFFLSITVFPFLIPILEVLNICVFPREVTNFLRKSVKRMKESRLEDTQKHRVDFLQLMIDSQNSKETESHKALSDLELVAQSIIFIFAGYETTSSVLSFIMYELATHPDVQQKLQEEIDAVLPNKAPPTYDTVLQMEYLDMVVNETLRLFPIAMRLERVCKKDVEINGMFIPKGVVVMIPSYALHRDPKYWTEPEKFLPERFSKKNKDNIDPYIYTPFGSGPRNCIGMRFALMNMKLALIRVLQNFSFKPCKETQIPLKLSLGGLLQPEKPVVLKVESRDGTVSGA
Sequence of Cytochrome P450 3A7 (Homo sapiens) (P24462 whole entry, looked up): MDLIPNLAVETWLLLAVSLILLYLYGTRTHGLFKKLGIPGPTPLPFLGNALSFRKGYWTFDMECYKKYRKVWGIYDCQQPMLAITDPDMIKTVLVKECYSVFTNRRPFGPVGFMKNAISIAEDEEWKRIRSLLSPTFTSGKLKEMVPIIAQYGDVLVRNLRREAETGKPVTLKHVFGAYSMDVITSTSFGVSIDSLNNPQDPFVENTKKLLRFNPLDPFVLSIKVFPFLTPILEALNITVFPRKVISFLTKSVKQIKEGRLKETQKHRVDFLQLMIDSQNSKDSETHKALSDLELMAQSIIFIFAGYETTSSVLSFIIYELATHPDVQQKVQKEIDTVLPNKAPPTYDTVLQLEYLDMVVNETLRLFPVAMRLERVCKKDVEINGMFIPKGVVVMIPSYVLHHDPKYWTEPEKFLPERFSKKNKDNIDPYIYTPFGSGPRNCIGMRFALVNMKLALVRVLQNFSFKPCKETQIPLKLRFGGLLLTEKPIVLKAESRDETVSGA
Sequence of Hypoxia-inducible factor 1-alpha (Homo sapiens) (Q16665 whole entry, looked up): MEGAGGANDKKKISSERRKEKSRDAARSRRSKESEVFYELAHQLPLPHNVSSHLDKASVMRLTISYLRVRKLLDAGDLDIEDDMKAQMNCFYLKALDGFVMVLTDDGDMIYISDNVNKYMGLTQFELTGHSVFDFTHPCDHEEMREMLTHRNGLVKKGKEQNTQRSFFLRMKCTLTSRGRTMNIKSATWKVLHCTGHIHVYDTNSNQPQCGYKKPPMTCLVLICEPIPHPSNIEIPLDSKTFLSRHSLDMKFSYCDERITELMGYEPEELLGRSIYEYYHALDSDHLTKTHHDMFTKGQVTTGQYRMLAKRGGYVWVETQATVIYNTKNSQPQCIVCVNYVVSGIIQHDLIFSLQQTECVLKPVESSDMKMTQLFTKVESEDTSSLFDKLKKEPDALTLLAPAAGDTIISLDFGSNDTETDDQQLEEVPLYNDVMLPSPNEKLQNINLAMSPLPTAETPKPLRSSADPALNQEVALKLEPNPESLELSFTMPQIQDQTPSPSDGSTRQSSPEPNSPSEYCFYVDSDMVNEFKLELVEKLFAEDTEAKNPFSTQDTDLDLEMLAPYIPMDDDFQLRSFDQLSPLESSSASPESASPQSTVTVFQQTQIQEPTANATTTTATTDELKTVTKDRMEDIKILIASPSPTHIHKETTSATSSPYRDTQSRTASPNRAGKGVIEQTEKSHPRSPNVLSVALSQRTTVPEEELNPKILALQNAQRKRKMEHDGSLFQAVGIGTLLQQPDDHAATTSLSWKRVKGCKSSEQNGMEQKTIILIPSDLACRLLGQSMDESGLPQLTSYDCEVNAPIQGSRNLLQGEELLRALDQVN

NC(=O)NN=Cc1ccc([N+](=O)[O-])o1
active: [1] 19 µM | [5] 50 µM | [10] 25.7 µM | [12] 13.6 µM | [17] 13.3 µM
not listed: [18] | [19] | [20]
inactive: all other assays above

O=C(O)[C@H](O)[C@@H](O)C(=O)O
inactive: [4] | [5] | [6] | [7] | [10] | [13] | [14] | [15] | [18] | [16] | [17]

NC(N)=O
not listed: [18] | [20]
inactive: all other assays above

Cn1c(=O)c2[nH]cnc2n(C)c1=O
not listed: [10] | [18] | [19]
inactive: all other assays above
